Compound activity as filed in PubChem BioAssay.
KCNH2 3.1 inh = qHTS for Inhibitors of KCHN2 3.1: Mutant qHTS; Potassium voltage-gated channel subfamily H member 2, brain isoform KCNH2 3.1 (human); U2OS KCNH2 3.1, thallium flux FluxOr; active compounds read low; activity change, % (tested at about 1.8 µM); 340,000 tested, 0.95% active; AID 720553, 2013;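 active = maximum activity change below -70%; inconclusive = maximum activity change from -70% to -50%; inactive = maximum activity change above -50%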;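 also: thallium influx rate constant from kinetic fluorescence after stimulation buffer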
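Kinetic fluorescence (2 min after stimulation buffer) measures Tl+ influx through KCNH2 3.1 expressed by viral transduction in U2OS cells; the rate constant is normalized against DMSO controls serving as positive and negative references.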
PTAP TSG101 blk = qHTS Assay for Iinhibitors of HIV-1 Budding by Blocking the Interaction of PTAP/TSG101; Potency, µM (series often up to 115 µM), actives largely listed as inhibitors; AID 493005, 2010; Fluorescence polarization, FITC-PTAP peptide / Tsg101 binding; 340,000 tested, under 10 active; active = well fitted inhibition curve with a large enough effect in the main read-out, with a control signal flat, not every such curve was filed as active; inconclusive = small, poorly fitted or top-dose-only effect, or effect the other way, or a change in a side signal; inactive = no such curve, though single readings can be large or run the other way
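Fluorescence anisotropy tracks displacement of a FITC-tagged PTAP peptide (50 nM) from the Tsg101 binding domain (10 uM), following a 20 min room-temperature incubation at pH 7.5.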
hERG WT inh = qHTS for Inhibitors of KCHN2 3.1: Wildtype qHTS; AID 720551, 2013; activity change, % at 1.84 µM; Voltage-gated inwardly rectifying potassium channel KCNH2 (Homo sapiens), Q12809; U2OS, BacMam KCNH2, thallium flux FluxOr; active compounds read low; 340,000 tested, 0.37% active;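 active = maximum activity change below -70%; inconclusive = maximum activity change between -70% and -50%; inactive = maximum activity change above -50%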
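U2OS cells were transduced with wild-type KCNH2 virus (2.03 x 10^8 / mL) for 4 h at room temperature, then cultured overnight at 37 C. Thallium flux was read with FluxOr dye. Rate constants were normalized to DMSO controls.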
Tb PFK inh-1 = qHTS Assay to Find Inhibitors of T. brucei phosphofructokinase; T. brucei PFK, ADP-Glo luminescence; Potency, µM (highest dose often 57.5 µM), actives largely listed as inhibitors; 330,000 tested, 0.17% active; also: nearly all actives have a fitted effect of over 60% in size
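Activity is normalized to no-enzyme wells (full inhibition) and 1.25 nM enzyme wells (no inhibition). Reaction: 0.5 mM F6P, 0.1 mM ATP, 45 min RT, ADP-Glo luminescence; concentration-response curves fitted and classed by quality.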
Tb PFK KinaseGlo = Tb PFK orthogonal confirmatory assay using ATP depletion (Kinase-Glo Plus) as an alternative measure of Tb PFK activity: Hit Validation | shares compounds with Tb PFK inh-1 | Tb PFK enzyme, ATP depletion, Kinase-Glo Plus luminescence | Potency, µM (titrated, usually from 57.5 µM) | 1,100 tested, 47% active | AID 504636, 2011; calls by dose curve; also: nearly all actives have a fitted effect of over 60% in size
Tb PFK inh-2 = Inhibitors of T. brucei phosphofructokinase: Hit Validation; shares compounds with Tb PFK inh-1; purified T. brucei PFK, ADP-Glo luminescence, 45 min; Potency, µM (doses to about 57.5 µM), most hits filed as inhibitors; 1,100 tested, 41% active; also: nearly all actives have a fitted effect of over 60% in size
Each line names hits and unclear results; the compound was inactive in the other large screens (follow-up assays come after a bar, where shown). Sampled rows, rich in hits. Any-hit rate of the full collection: about 1.2%. Unless noted, calls follow the shape of the dose curve; as a rule, active = well fitted inhibition curve with a large enough effect; inconclusive = small, poorly fitted or top-dose-only effect, or effect the other way; inactive = flat fitted curve, though single readings scatter.

O=C(Cc1cccc(C(F)(F)F)c1)Nc1ccc(S(=O)(=O)N2CCCC2)cc1	Tb PFK inh-1 inconclusive | Tb PFK KinaseGlo inconclusive | Tb PFK inh-2 inconclusive
COc1ccc(N2CCN(CCCN)CC2)cc1	none (no result: Tb PFK inh-1)
O=C(CSc1ccc(F)cc1)Nc1ccc2c(c1)C(=O)NC2=O	Tb PFK inh-1 inconclusive | Tb PFK KinaseGlo inconclusive | Tb PFK inh-2 inconclusive
CSc1ccc(CNC(C)C(O)c2ccccc2)cc1 (configuration not stated)	none
O=C(Nc1ccc(Cc2ccncc2)cc1)c1ccc(Cl)c([N+](=O)[O-])c1	Tb PFK inh-1 21µM | Tb PFK KinaseGlo 21µM | Tb PFK inh-2 inconclusive
OCC(Br)CBr (configuration not stated)	none
CCN(CC)C(=O)c1ccc(NC(=O)c2ccc(-n3cncn3)c([N+](=O)[O-])c2)cc1	none
Cc1cc(OCC(=O)Nc2ccc(S(=O)(=O)N3CCN(C)CC3)cc2)ccc1Cl	Tb PFK inh-1 27µM | Tb PFK KinaseGlo inconclusive | Tb PFK inh-2 inconclusive
COc1ccc(-n2c(O)c(C(C)=NCc3ccc4c(c3)OCO4)c(=O)[nH]c2=O)cc1	none
O=C(O)CC1S/C(=N/N=C/c2ccc(-c3ccc(Cl)cc3[N+](=O)[O-])o2)NC1=O (configuration not stated)	Tb PFK inh-1 inconclusive | Tb PFK KinaseGlo inactive | Tb PFK inh-2 inconclusive
Cn1cccc1/C=C1/SC(=S)N(CC(=O)O)C1=O	PTAP TSG101 blk inconclusive, Tb PFK inh-1 inconclusive | Tb PFK KinaseGlo inactive | Tb PFK inh-2 inconclusive
CC1CN2C(=O)C1(c1ccccc1)C(=O)NC2=S (configuration not stated)	none (no result: PTAP TSG101 blk, Tb PFK inh-1)
O=C(COc1ccc(Cl)cc1)Nc1ccc2[nH]ncc2c1	Tb PFK inh-1 inconclusive | Tb PFK KinaseGlo 16.9µM | Tb PFK inh-2 23.9µM
O=[N+]([O-])c1ccc(OP(=O)(O)Oc2ccc([N+](=O)[O-])cc2)cc1	none (no result: Tb PFK inh-1)
CN=C1CN(O)C(c2ccccc2)c2cc(Cl)ccc2N1 (configuration not stated)	none (no result: Tb PFK inh-1)
Cc1nn(CC(C)C)c(Cl)c1C(=O)O	none
O=C(CSc1nc2ccccc2s1)Nc1ccc(Cl)c(C(=O)O)c1	Tb PFK inh-1 inconclusive | Tb PFK KinaseGlo inactive | Tb PFK inh-2 inactive
Cc1ccc(-n2c(=S)[nH]c3ccc(C)cc3c2=O)cc1	none (no result: PTAP TSG101 blk, Tb PFK inh-1)
CCN1CC(CNC(=O)c2ccc3nc(Cc4cccc(Cl)c4)oc3c2)CC1=O (configuration not stated)	Tb PFK inh-1 inconclusive | Tb PFK KinaseGlo inconclusive | Tb PFK inh-2 15µM
COc1cc2c(cc1OC)C1[C@H]3C(=CC[C@H]1OC2O)CCN3C (some centres not stated)	none
CCOC(=O)COc1ccc2c(c1)c(C(C)=O)c(C)n2Cc1ccccc1	none
c1ccc(N2[C@@H]3CC[C@H]2c2ccccc2C3)cc1	none (no result: PTAP TSG101 blk, Tb PFK inh-1)
COc1ccccc1C(=O)NCC(=O)OCC(=O)Nc1ccc2[nH]c(=O)[nH]c2c1	Tb PFK inh-1 26.9µM | Tb PFK KinaseGlo inconclusive | Tb PFK inh-2 inconclusive
O=C(NNc1nc2ccccc2s1)Nc1ccc(Cl)c(Cl)c1	Tb PFK inh-1 inconclusive | Tb PFK KinaseGlo inconclusive | Tb PFK inh-2 inactive
Cc1ccc(OC(=O)N(C)C[C@H]2OCc3cnnn3CCCC(=O)N([C@H](C)CO)C[C@@H]2C)cc1	none (no result: PTAP TSG101 blk, Tb PFK inh-1)
N=c1n(CCO)c2ccccc2n1CCOc1ccccc1	Tb PFK inh-1 24µM | Tb PFK KinaseGlo 13µM | Tb PFK inh-2 21µM
Cc1nc2cc([N+](=O)[O-])ccc2c(=O)n1-c1cccc(Br)c1	none (no result: Tb PFK inh-1)
O[C@@H]1CCCN2CCc3c([nH]c4ccccc34)[C@H]12	none (no result: Tb PFK inh-1)
ClCCOCOCCCl	none
